For one compound, AC50 results are on record in PubChem BioAssay AID2284162 (EPA ToxCast).

The source made the active and inactive calls. How the source made its calls: active means hit-call score of the fitted dose curve at least 0.9, where 1 is the maximum; inactive means score below 0.9.

Sequence of human Histamine Receptor H1, HRH1 (gene 3269) (P35367 whole entry, looked up): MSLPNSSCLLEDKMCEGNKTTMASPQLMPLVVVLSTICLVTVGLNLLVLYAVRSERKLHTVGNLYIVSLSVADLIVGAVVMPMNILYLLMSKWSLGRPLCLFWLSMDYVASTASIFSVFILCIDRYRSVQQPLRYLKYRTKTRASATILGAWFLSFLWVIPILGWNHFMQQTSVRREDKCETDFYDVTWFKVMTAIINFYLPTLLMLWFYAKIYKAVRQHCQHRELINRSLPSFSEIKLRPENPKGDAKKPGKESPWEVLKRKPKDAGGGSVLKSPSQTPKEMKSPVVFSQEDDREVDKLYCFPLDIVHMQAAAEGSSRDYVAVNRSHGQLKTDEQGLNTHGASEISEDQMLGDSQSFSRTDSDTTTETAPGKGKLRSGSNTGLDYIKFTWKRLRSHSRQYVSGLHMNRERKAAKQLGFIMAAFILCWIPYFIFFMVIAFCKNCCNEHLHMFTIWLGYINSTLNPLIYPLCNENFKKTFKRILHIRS

In the assay the target is human Histamine Receptor H1, HRH1 (gene 3269) (UniProt P35367). The assay can be described thus: ERF_FR_GPCR_hHRH1: Eurofins (ERF) G Protein-Coupled Receptor (GPCR) Radioligand Binding LeadHunter Assay for human Histamine Receptor H1 Antagonism, conducted at France lab site. Here is the method:
ERF_FR_GPCR_hHRH1 is a biochemical, single-readout assay that uses extracted gene-proteins in a cell-free assay. Measurements were taken 1 hour after chemical dosing in a 96-well plate. See H1 Human Histamine GPCR Binding (Antagonist Radioligand) Assay, Cerep.ERF_FR_GPCR_hHRH1 is an assay component calculated from the ERF_FR_GPCR_hHRH1 assay. It is designed to measure radioligand binding using a type of binding reporter as detected by scintillation counting with radiometry technology.Data from the assay component ERF_FR_GPCR_hHRH1 was analyzed at the assay endpoint, ERF_FR_GPCR_hHRH1, in the positive analysis fitting direction relative to DMSO as the negative control and baseline of activity. Using a type of binding reporter, loss-of-signal activity can be used to understand changes in binding as they relate to gene HRH1. To generalize the intended target to other relatable targets, this assay endpoint is annotated to the gpcr intended target family, where the subfamily is histamine.
Human cells are incubated for 60 minutes at room temprature with [3H]pyrilamine ligand (1 nM) and Pyrilamine as control inhibitor. Test Sample Requirements: Minimum for 1) Screen: 60 ul of 10 mM stock -OR- 1 mg (pre-weighed) for 10 uM final testing. 2) Dose Response: 90 ul of 10 mM stock -OR- 1 mg (pre-weighed) for a top concentration at 10 uM.
As usually defined, the AC50 is the concentration at which the activity in the assay is half-maximal. Regarding `O=C(/C=C/c1ccc(O)cc1)CC(=O)/C=C/c1ccc(O)cc1`, the AC50 was 1460 nM (active).
